Test results reported in PubChem BioAssay (NCI).
About 79,000 compounds went through this panel and 15% of them were active in at least one assay; those are over-represented in the sample as a whole. Unmarked numbers belong to inactive results. Activity calls are given as the source filed them. Cut-off read from the data, not from the text of the source: active = growth inhibition above about 70%; inactive = the rest.

Experiment: NCI Yeast Anticancer Drug Screen. Data for the rad52 strain (AID 147);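 note: 0% = growth of vehicle-treated control cultures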
Settings: S. cerevisiae rad52 mutant growth inhibition, active compounds read high
Experimental: Growth inhibition of yeast strains with defined genetic alterations is measured as a screen for potential anti-cancer activity. Selected strains with alterations in DNA damage repair or cell cycle control were exposed to compounds and growth inhibition was measured relative to vehicle treated controls. The strain used in this assay is rad52

Row | Structure (SMILES) | growth inhibition (at 1.2 µM) [%] | growth inhibition (at 3.7 µM) | growth inhibition (at 11.0 µM) | growth inhibition (at 33.0 µM) | growth inhibition (at 100.0 µM)
1 | COc1cc(O)c(O)c(C(C)(C)C)c1 | -1 | 3% | 5% | 10% | 19%
2 | CCO/C(C)=C(/C#N)C(N)=S | -1 | -1% | -1% | -2% | 3%
3 | CC(=O)SC(C[N+](=O)[O-])c1ccccc1 (stereo not given) | 55 | 76% (active) | 88% (active) | 99% (active) | 99% (active)
4 | O=C(/C=C(/c1ccccc1)N1CCCCC1)c1ccccc1 | 0 | 3% | 5% | 13% | 98% (active)
5 | Nc1nc(N)c2nc(CNc3ccc(C(=O)NC(CCC(=O)O)C(=O)O)cc3F)cnc2n1 (stereo not given) | 28 | 42% | 62% | 82% (active) | 89% (active)
6 | CCCCOCn1c(=O)[nH]c(=O)c2cc(Br)ccc21 | -35 | -45% | -30% | -6% | -10%
7 | CN(C)CCCCN1c2ccccc2Sc2ccc(N=[N+]=[N-])cc21 | 29 | 37% | 45% | 49% | 99% (active)
8 | O=C1c2ccccc2C(=O)N1CCCC(=O)n1cc(F)c(=O)[nH]c1=O | -31 | -33% | 0% | 29% | 8%
